Pol beta inh-1: blocks human DNA polymerase beta activity; Pol beta primer extension/strand displacement, fluorescence kinetic; 340,000 compounds, 1.3% hits; AID 485314; Potency, µM (top dose mostly 114 µM), inactives show top-dose activity change, negative = inhibition, hits mostly inhibitors; P06746; note: potency is the fitted concentration of half-maximal effect; % is set by controls: 0 for no effect and ±100 for the full control effect
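Homogeneous kinetic assay of primer extension and strand displacement by 10 nM Pol beta, preincubated 15 min at room temperature with compound before 50 nM substrate (final) was added. Read at 0 and 10 min; four-parameter Hill fit.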
POLI inh: inhibitors of human DNA polymerase iota; Q9UNA4; Potency, µM (top dose mostly 115 µM), without a hit: top-dose activity, negative = inhibition, usual class: inhibitors; Pol iota fluorescent replication assay, 10 min; AID 588590; 390,000 compounds, 1% hits; note: potency is the fitted concentration of half-maximal effect
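Fluorescent replication assay read twice, at 0 min and 10 min after adding 50 nM (final) substrate. Enzyme (10 nM) and compounds were first incubated 15 min at room temperature; enzyme-free buffer wells were negative controls.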
KAT2A inh: blocks human GCN5L2 histone acetyltransferase | Potency, µM (titrated, usually from 58.9 µM), inactives show at the highest dose activity change, negative = inhibition, most hits filed as inhibitors | GCN5L2 HAT assay, ThioGlo1 CoA-SH fluorescence | 390,000 compounds, 0.21% hits | AID 504327; note: potency is the fitted concentration of half-maximal effect; % is set by controls: 0 for no effect and ±100 for the full control effect
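Fluorescence readout, Ex340nm/Em540nm: ThioGlo1 (50uM final) reacts with free CoA thiol released as 20nM GCN5L2 acetylates H3(1-25) peptide (75uM) using acetyl-CoA (70uM). Compound and enzyme sat 15 min beforehand; 20 min room-temperature reaction.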
GLS inhibitor: blocks human kidney-isoform glutaminase activity | GLS enzymatic activity, qHTS titration | 410,000 compounds, 0.21% hits | O94925 | Potency, µM (series often up to 45.5 µM), inactives show top-dose activity change, negative = inhibition, usual class: inhibitors | AID 624170; note: potency is the fitted concentration of half-maximal effect; % is set by controls: 0 for no effect and ±100 for the full control effect
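Human kidney-isoform GLS in 45 mM KH2PO4 pH 8.2, 0.02% Tween-20, with compound, started with 1mM L-Glutamine (added stock). Glutamate oxidase/HRP/Amplex red coupled fluorescence read at start and after 30 min at RT.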
POLK inh: blocks human DNA polymerase kappa activity | Q9UBT6 | purified Pol kappa, fluorescent DNA synthesis assay, 10 min | Potency, µM (series often up to 107 µM), inactives show at the highest dose activity, negative = inhibition, most hits filed as inhibitors | 400,000 compounds, 0.53% hits; note: potency is the fitted concentration of half-maximal effect; % is set by controls: 0 for no effect and ±100 for the full control effect
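Inhibition of 10 nM Pol kappa is measured by a fluorescent read-out at 0 and 10 min following addition of 50 nM substrate (final), with a 15-min room-temperature compound preincubation.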
Pol eta inh: DNA polymerase eta (human) inhibition; recombinant Pol eta, fluorescent DNA replication assay; Potency, µM (titrated, usually from 114 µM), without a hit: at the top dose activity change, negative = inhibition, most hits filed as inhibitors; 390,000 compounds, 1.2% hits; note: potency is the fitted concentration of half-maximal effect; % is set by controls: 0 for no effect and ±100 for the full control effect
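Pol eta (10 nM) was preincubated with compounds for 15 min at room temperature, after which fluorescent replication substrate (50 nM final) was added to start the reaction. Fluorescence was read kinetically at 0 and 10 min.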
Pol beta inh-2: Validate hits inhibiting human DNA polymerase beta; Potency, µM, usual class: inhibitors; 250 compounds, 87% hits; shares compounds with Pol beta inh-1; Pol beta primer extension/strand displacement, fluorescence kinetic; calls by dose curve; note: potency is the fitted concentration of half-maximal effect
Klenow inh: Klenow polymerase inhibition, pol beta selectivity check; shares compounds with Pol beta inh-1; Klenow exo- polymerase counter-screen, fluorescent DNA substrate; activity change, negative = inhibition, % at 57.1 µM; 250 tested, under 10 active
HIV RT counter: HIV-1 RT inhibition, pol beta selectivity check; shares compounds with Pol beta inh-1; HIV-1 RT polymerase activity, counter-screen; activity % (negative = inhibition, positive = activation), % at 57.1 µM; 250 tested, under 10 active
POLB valid: DNA polymerase beta inhibition, radiolabeled validation; shares compounds with Pol beta inh-1; radiolabeled primer extension gel assay, phosphorimager; inhibition, % at 10 µM; 110 compounds, 91% hits; AID 540325;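 active = inhibition at 10 µM of 30% or more; inconclusive = no clear call, values can overlap the other calls; inactive = inhibition at 10 µM under 30%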
The depositor's hits bear a star; ? = inconclusive; nt = not tested or not shown; [ ] = dose if it differs, or a comment. Sampled rows, rich in hits. Any-hit rate of the full collection: about 2.4%. Unless noted, calls come from the whole dose curve; as a rule, active = well fitted curve in the direction sought with a large enough effect; inconclusive = small, poorly fitted or top-dose-only effect, or another doubt; inactive = no such curve, though single readings can be large; an effect the other way counts as inactive or inconclusive.

SMILES	Pol beta inh-1	POLI inh	KAT2A inh	GLS inhibitor	POLK inh	Pol eta inh	Pol beta inh-2	Klenow inh	HIV RT counter	others
O=C(CSc1nnnn1-c1ccc(F)cc1)c1ccc(O)c(O)c1	13µM*	?	-6%	0%	?	?	7.9*	-21	25
O=C(NC12CC3CC(CC(C3)C1)C2)c1ccc(=O)oc1	9%	18%	-6%	11%	-6%	-3%	nt	nt	nt
O=C(COC(=O)c1ccccc1Oc1ccccc1)NCc1ccco1	20µM*	?	-13%	1%	79µM*	14µM*	35*	-4	?
O=C(Nc1nccs1)[C@@H]1CC=C[C@@H]2CCN(C3CC3)C(=O)[C@@H]21	nt	4%	nt	nt	-6%	nt	nt	nt	nt
CCN(CC)CCn1nc2c3c(cccc3c1=O)-c1ccccc1-2	10µM*	?	-13%	14%	-64%	-10%	nt	nt	nt
COc1ccc(NC(=O)c2ccc3c(SCC(=O)O)c4c(nc3c2)CCCC4)cc1Cl	-27%	nt	-8%	nt	nt	nt	nt	nt	nt
NNC(=S)NCc1ccco1	0%	20µM*	-5%	-10%	-30%	-9%	nt	nt	nt
O=C(CCNS(=O)(=O)c1ccc(Br)cc1)NC1CCCCC1	1%	-19%	?	5%	-10%	-6%	nt	nt	nt
O=C(Nc1cccc(-c2nc3ccccc3[nH]2)c1)c1cccc(NC(=O)c2ccco2)c1	13µM*	?	-6%	-11%	?	50µM*	32*	-9	62
O=C(O)C1CC=CC2CCN(C3CC3)C(=O)C21 (stereo not given)	nt	-25%	nt	nt	-16%	nt	nt	nt	nt
N#Cc1c(=O)c2nc(NCCCO)ncc2n2c(=O)c3ccccc3[nH]c12	11µM*	22µM*	-19%	?	-30%	40µM*	?	-38	-1	POLB valid=40*
O=C(COC(=O)c1n[nH]c2ccccc12)NC(=O)NC12CC3CC(CC(C3)C1)C2	35µM*	-45%	2%	5%	-8%	?	nt	nt	nt
Cc1ccc(NC(=O)c2ccc(-n3cccn3)c([N+](=O)[O-])c2)cc1	0%	-2%	-1%	9%	0%	-6%	nt	nt	nt
Cc1ccc(-c2nc(-c3cc4cc(Cl)ccc4oc3=O)sc2C)cc1	nt	20%	nt	nt	7%	nt	nt	nt	nt
Cc1ccc(NC(=O)CSc2nc(-c3ccc(F)cc3)nc3c2Cc2c(CO)cnc(C)c2O3)cc1C	-1%	4%	-2%	-3%	-8%	6%	nt	nt	nt
COc1cccc(O)c1O	nt	nt	-20%	nt	3.2µM*	nt	nt	nt	nt
COc1ccccc1/C=C/c1nc2ccccc2[nH]1	nt	-6%	nt	nt	-10%	nt	nt	nt	nt
COc1cc(OC)c(OC)cc1/C=C1\Oc2cc(OS(C)(=O)=O)ccc2C1=O	11µM*	20µM*	-9%	-7%	?	50µM*	35*	-30	17	POLB valid=96*
O=C(Cn1cnc2sc(-c3ccccc3)cc2c1=O)NCc1ccco1	7.9µM*	10µM*	?	?	32µM*	7.1µM*	7.1*	-10	18
